SRC3 inh = inhibitors of human steroid receptor coactivator 3 (SRC3). Q9Y6Q9. HEK293 GAL4-SRC3 luciferase reporter, luminescence. inhibition, % at 3.6 µM. 360,000 compounds, 0.17% hits. AID 588352;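 active = inhibition above a per-campaign cutoff, the mean of all compounds plus 3 SD, cut at about 60% in these data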;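 also: 0% = DMSO-treated cells and 100% = gossypol-treated cells at 36 µM; higher means less SRC3-driven luciferase light from the GAL4 reporter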
NCOA2 inhibitor = human SRC2 (NCOA2) inhibition | Q15596 | HEK293 GAL4-SRC2 luciferase reporter, luminescence | inhibition, % at 9 µM | 370,000 compounds, 0.17% hits | AID 651957;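 active = inhibition above the mean inhibition of all tested compounds plus 3 SD, set per campaign, cut at about 52% in these data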;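 also: 0% = DMSO treated cells and 100% = cells given Gossypol at 36 µM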
Gli-Sufu block = antagonists of Gli-Sufu signaling. AID 588413. Sufu-KO-LIGHT fibroblasts, Gli luciferase reporter luminescence. inhibition, % at 5 µM. 340,000 compounds, 0.74% hits;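 active = inhibition above about 55%, limit read from the data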;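 also: 0% = DMSO-treated cells and 100% = wells with medium but no cells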
NR2F2 inh = blocks human COUP-TFII nuclear receptor; P24468; HEK293T NGFI-A luciferase reporter, luminescence; inhibition, % at 8.6 µM; 370,000 compounds, 0.7% hits;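 active = inhibition above a per-plate cutoff, mean inhibition of test wells between control levels plus 3 SD, cut at about 38% in these data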;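 also: cells cotransfected with COUP-TFII expression vector driving the NGFI-A reporter; 0% = median of COUP-TF2 test wells and 100% = reporter-only cells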
SRC1 inh = inhibitors of human steroid receptor coactivator 1 (SRC1) | Q15788 | HEK293 GAL4-SRC1 luciferase reporter, luminescence | inhibition, % at 3.6 µM | 360,000 compounds, 0.12% hits | AID 588354;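 active = inhibition above the campaign mean plus 3 SD, with each screening campaign given its own cutoff, cut at about 60% in these data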;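 also: 0% = DMSO treated cells and 100% = gossypol at 36 µM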
LRH-1 inv ag = suppresses constitutive activity of human LRH-1 | HEK293T StAR-luciferase reporter, LRH-1 transfected, 24 h | 360,000 compounds, 0.13% hits | O00482 | inhibition, % at 3.6 µM;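 active = inhibition above the mean inhibition of all tested compounds plus 3 SD, cut at about 73% in these data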;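 also: 0% = DMSO wells and 100% = reporter-only cells lacking LRH-1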
Gli-Sufu confirm = confirmation of Gli-SUFU pathway antagonists. shares compounds with Gli-Sufu block. Sufu-KO-LIGHT cells, Gli luciferase reporter, luminescence. inhibition, % at 5 µM. 2,500 compounds, 40% hits. AID 602428;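 active = mean inhibition at 5 µM reaching about 45%, limit read from the data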;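 also: plate controls were DMSO-treated cells for no effect and wells lacking cells for full effect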
SufuKO cytotox = cytotoxicity counter-screen for Gli-SUFU antagonists. 2,500 compounds, 32% hits. Sufu-KO-LIGHT cells cytotoxicity, ATP luminescence. shares compounds with Gli-Sufu block. cytotoxicity, % at 5 µM;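 active = mean cytotoxicity at 5 µM above about 25%, limit read from the data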;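 also: cells exposed to compound overnight for roughly 16 to 18 hours; plate controls were DMSO wells with cells for no effect and medium without cells for full effect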
Wnt3a cs = counter-screen for Gli-SUFU antagonists: Wnt3a reporter inhibition. Wnt-LIGHT cells, Wnt3a-driven luciferase reporter, luminescence. 2,500 compounds, 20% hits. shares compounds with Gli-Sufu block. inhibition, % at 6.25 µM;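 active = mean inhibition above about 25%, limit read from the data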
* hit, by the source's call; · = not tested or not shown. Only some compounds are listed: those with a hit (about 1.3% of all), similar ones and a draw of the others.

SMILES	SRC3 inh	NCOA2 inhibitor	Gli-Sufu block	NR2F2 inh	SRC1 inh	LRH-1 inv ag	Gli-Sufu confirm	SufuKO cytotox	Wnt3a cs
O=C(NCCc1cn2ccccc2n1)c1ccccc1F	-10	-3	-8	-1	-18	2	·	·	·
COc1ccccc1/C=N\NC(=O)c1cccc(S(=O)(=O)N(C)C)c1	·	-11	·	-18	·	·	·	·	·
Nn1c(SCC(=O)NC2CCCCC2)nnc1-c1cc(-c2ccccc2)n[nH]1	·	-37	·	-25	·	·	·	·	·
CCOC(=O)C(NCc1ccco1)(NC(=O)c1ccccc1)C(F)(F)F (stereo unspecified)	3	17	5	14	4	1	·	·	·
CCOc1ccc(Cl)cc1CNc1nnnn1C	10	1	51	-13	10	20	16	15	-1
Cc1ccc(S(=O)(=O)N2CCSC2)cc1C	25	-22	56*	-9	0	6	13	8	12
CCCOc1ccccc1N/C(=N/c1nc(C)cc(C)n1)NC(=O)COc1ccc(OC)cc1	-1	-5	67*	-6	-7	2	48*	24	-15
Cc1ccc(-c2csc(NCCc3nc4cc(Cl)c(Cl)cc4n3CCCO)n2)cc1	-8	6	57*	1	-20	-13	25	35*	-59
Cc1ccc2c(C)c(C(=O)NCc3ccc(S(N)(=O)=O)cc3)oc2c1C	10	-2	59*	3	-6	-9	28	7	12
O=C(N[C@H]1C[C@@H]2O[C@@H](CO)CC[C@@H]2O[C@@H]1CCc1ccc(-c2cccnc2)cc1)c1cccc(F)c1	·	10	·	-11	·	·	·	·	·
Cc1ccc(NC(=O)CC(NCC2CCCO2)C(=O)O)cc1C (stereo unspecified)	-16	-14	57*	6	-6	10	21	-2	14
CCOc1ccc(/C(O)=C/C(=O)C(=O)Nc2ccc(S(=O)(=O)NC(C)=O)cc2)cc1	1	6	84*	-9	5	-19	17	12	-11
CCOC(=O)CNC(=O)c1c(C)nn(-c2ccccc2)c1Cl	-3	-16	95*	-5	-34	16	12	22	-11
CN1CCN(c2ccc(NC(=O)COc3ccccc3[N+](=O)[O-])cc2)CC1	-8	-9	12	2	0	5	·	·	·
O=C(Cn1ccc2cc(S(=O)(=O)N3CCCC3)ccc21)NCCc1ccccc1	1	-4	57*	11	-1	13	26	6	-17
[O-][n+]1ccccc1C(O)CSc1ccccc1 (stereo unspecified)	·	-18	·	-37	·	·	·	·	·
O=c1c2ccccc2nc2n1C(CSCc1ccc(Cl)cc1Cl)CS2 (stereo unspecified)	27	-14	52	8	8	-10	44	33*	-7
c1ccc(Cn2c(-c3ccccc3)c[n+]3c2SCCC3)cc1	14	9	70*	13	12	-8	67*	37*	11
Cc1nnsc1C(=O)NC1CCCc2c1cnn2-c1cc(F)cc(F)c1 (stereo unspecified)	5	-7	5	5	5	0	·	·	·
CCN1CC2=C(OC(N)=C(C#N)C2c2cccs2)/C(=C\c2cccs2)C1 (stereo unspecified)	15	-18	77*	18	0	22	22	8	-33
Cc1cc(-c2csc3ncnc(N4CCN(C)CC4)c23)cc(C)c1C	6	11	12	12	-22	18	·	·	·
CN(C)c1ccc(NC(=O)CN2CCC(N3CCCCC3)CC2)cc1	6	25	53	13	-45	-9	19	7	6
CC(C)C(=O)N[C@H]1[C@H](O)CCC[C@]12C(=O)N(Cc1ccccc1)c1ccccc12	·	0	·	-5	·	·	·	·	·
O=C(NC1CCCC1)C(c1ccccc1)N(Cc1cccnc1)C(=O)Cc1cccs1 (stereo unspecified)	12	-12	57*	5	-12	6	23	0	6
COc1ccc(-n2cc(-c3ccccc3)[n+]3c2CCCCC3)cc1	46	14	85*	35	27	38	87*	28*	37*
SMILES	SRC3 inh	NCOA2 inhibitor	Gli-Sufu block	NR2F2 inh	SRC1 inh	LRH-1 inv ag	Gli-Sufu confirm	SufuKO cytotox	Wnt3a cs
O=C(Nc1ccc(Cl)cc1)Nc1nnc(-c2ccncc2)s1	6	1	74*	20	-18	17	72*	25*	70*
Cc1cccc(C)c1NC(=O)C1CCCN1S(=O)(=O)c1ccc(-c2ccc(=O)[nH]n2)s1 (stereo unspecified)	18	-3	51	14	1	-29	13	5	35*
Cc1ccc2c(c1)N(CCCC(=O)NCc1ccc(F)cc1)C(=O)CO2	·	1	·	-2	·	·	·	·	·
Nc1cc(S(=O)(=O)N2CCCCC2)ccc1N1CCOCC1	12	9	-2	15	0	12	·	·	·
CCCCCCCCN1C(=O)[C@@H](CC(=O)NCCCOCCCC)C[C@@]2(C(=O)OC)C1=C[C@H](C(C)(C)C)O[C@@H]2C	·	-25	·	3	·	·	·	·	·
CC(=O)CC[C@@H]1CC[C@]2(CCCN(C(=O)c3ccco3)C2)O1	·	8	·	8	·	·	·	·	·
C=CCn1c(COc2ccccc2)nnc1SCC(=O)Nc1ccc(Oc2ccccc2)cc1	·	10	·	7	·	·	·	·	·
Cc1[nH]nc2c1C(c1ccccc1)N(Cc1ccccc1)C2=O (stereo unspecified)	·	-25	·	-2	·	·	·	·	·
c1cncc(C(c2nnnn2C2CCCCC2)N2CCN3CCCC3C2)c1 (stereo unspecified)	7	0	52	3	7	14	22	7	9
O=C(Cc1cccs1)Nc1nnc(COc2ccccc2)s1	7	3	99*	4	-10	2	19	12	7
c1ccc(Nc2nc(NCC3CCCO3)c3ccccc3n2)cc1 (stereo unspecified)	14	6	57*	36	-1	16	45*	36*	28*
CCN1C(=O)CC(c2ccccc2)N(C2CCCC2)c2nc(Nc3ccc(C(=O)NC4CCN(C)CC4)cc3OC)ncc21 (stereo unspecified)	17	·	16	·	-7	-16	·	·	·
CC(C)CNc1cccc2c1S(=O)(=O)N[C@@H](CC(C)C)CO2	·	4	·	3	·	·	·	·	·
COc1ccc2ccccc2c1/C=N\NC(=O)c1cccnc1	6	0	1	-14	2	0	·	·	·
NCCOc1ccccc1-c1ccccc1	13	-38	-7	2	-5	17	·	·	·

Screening data: PubChem BioAssay, several laboratories
